Source: PubChem BioAssay (NCI)
Compounds without any hit were thinned out: in the full panel of roughly 79,000, 15% have a hit. A number with no mark means an inactive call. Calls of active or inactive are those of the source. Rule as the data show it: active = growth inhibition above about 70%; inactive = the rest.

Key:
[1] = NCI Yeast Anticancer Drug Screen. Data for the rad50 strain (AID 155);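 also: 0% = growth of vehicle-only cultures of the same strain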; conditions: S. cerevisiae rad50 strain growth inhibition, active compounds read high
Procedure, shortened: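 Relative growth inhibition (compound vs vehicle) was measured in yeast with a defined repair-gene alteration.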

[2] = NCI Yeast Anticancer Drug Screen. Data for the mec2-1 strain (AID 157); conditions: S. cerevisiae mec2-1 strain, active compounds read high
Procedure, shortened: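 Strain: mec2-1 (DNA repair/cell cycle alteration). Compound exposure, then growth measured; inhibition expressed relative to vehicle.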

[3] = NCI Yeast Anticancer Drug Screen. Data for the sgs1 mgt1 strain (AID 161);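 also: 0% = growth of cultures given vehicle only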; conditions: S. cerevisiae sgs1 mgt1 strain, active compounds read high
Procedure, shortened: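 Mutant yeast exposed to compound; growth scored against vehicle-only wells.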

[4] = NCI Yeast Anticancer Drug Screen. Data for the cln2 rad14 strain (AID 165);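 also: 0% = growth equal to vehicle treated cultures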; conditions: S. cerevisiae cln2 rad14 strain, active compounds read high
Procedure, shortened: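 Compounds are applied to the cln2 rad14 yeast strain, and growth is then compared with that of vehicle-treated cultures to give inhibition.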

[5] = NCI Yeast Anticancer Drug Screen. Data for the bub3 strain (AID 167); conditions: S. cerevisiae bub3 mutant strain, active compounds read high
Procedure, shortened: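 Screening used yeast with an engineered genetic alteration affecting cell cycle control. Compound-exposed cultures were compared with vehicle cultures, and reduced growth was taken as inhibition.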

[6] = NCI Yeast Anticancer Drug Screen. Data for the mlh1 rad18 strain (AID 175); conditions: S. cerevisiae mlh1 rad18 strain growth inhibition, active compounds read high
Procedure, shortened: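 Read-out is yeast growth inhibition, calculated against vehicle-only controls. The compound was applied to a strain engineered with DNA damage repair alterations.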

[7] = at 5.0 µM (retest, dose inferred, filed as 0.5)
[8] = at 50.0 µM (retest, dose inferred, filed as 5.0)

SMILES | growth inhibition [1, 7] | growth inhibition [1, 8] | growth inhibition ([1]; at 50.0 µM) | growth inhibition [2, 7] | growth inhibition [2, 8] | growth inhibition ([2]; at 50.0 µM) | growth inhibition [3, 7] | growth inhibition [3, 8] | growth inhibition ([3]; at 50.0 µM) | growth inhibition [4, 7] | growth inhibition [4, 8] | growth inhibition ([4]; at 50.0 µM) | growth inhibition [5, 7] | growth inhibition [5, 8] | growth inhibition ([5]; at 50.0 µM) | growth inhibition [6, 7] | growth inhibition [6, 8] | growth inhibition ([6]; at 50.0 µM)
CCOC(=O)C1CN(CCCCCCN2CC(C(=O)OCC)C(=O)C2=O)C(=O)C1=O (centres undefined) | -11% | 4% | 22.1% | 2% | 1% | 3.1% | -21% | 3% | 28.5% | 4% | 0% | 52.9% | 0% | 2% | 0.05% | -2% | 0% | 30.4%
CC(=O)N1C(C(=O)NNc2ccccc2)CSC1c1ccccc1 (centres undefined) | 71% (active) | 90% (active) | 38.1% | 40% | 84% (active) | 64.6% | 75% (active) | 89% (active) | 44.6% | 42% | 82% (active) | 65% | 57% | 93% (active) | 35.2% | 83% (active) | 96% (active) | 56.1%
Nc1nc(-c2ccc(Cl)cc2)cs1 | -20% | 94% (active) | 98% (active) | 4% | 91% (active) | 97.4% (active) | 8% | 91% (active) | 98.2% (active) | -44% | 92% (active) | 97% (active) | -29% | 90% (active) | 97.8% (active) | -30% | 97% (active) | 97.7% (active)
Cc1ccc2c(c1)C1(SC(C)C(=O)N1c1ccc(F)cc1)C(=O)N2 (centres undefined) | 11% | 98% (active) | 99% (active) | 15% | 99% (active) | 98.8% (active) | 14% | 98% (active) | 98.8% (active) | 11% | 98% (active) | 97.8% (active) | 10% | 99% (active) | 98.6% (active) | 11% | 99% (active) | 99% (active)
NC1c2ccccc2-c2ccc([N+](=O)[O-])cc21 (centres undefined) | 12% | -2% | 40% | 4% | -24% | -7.35% | 4% | 35% | 26.6% | -24% | -4% | -9.3% | 1% | 3% | -12.2% | 14% | 38% | 39.9%
CC([NH-])C(=O)O.[Cu+2].[NH-]C(Cc1cnc[nH]1)C(=O)O (centres undefined) | -8% | 7% | 98.9% (active) | -4% | 0% | 99.3% (active) | -3% | 1% | 98.7% (active) | 4% | 12% | 96% (active) | -5% | -1% | 99% (active) | -7% | 2% | 98.7% (active)
Cc1cc(SCC(=O)c2ccc(Br)cc2)cc(C)[o+]1 | -14% | 80% (active) | 94.5% (active) | 4% | 95% (active) | 95% (active) | 20% | 81% (active) | 91.5% (active) | -42% | 75% (active) | 90% (active) | -5% | 95% (active) | 93.1% (active) | -8% | 92% (active) | 95.1% (active)
CC1(C)OC2C(COC(c3ccccc3)(c3ccccc3)c3ccccc3)OC(n3cnc4c(N)ncnc43)C2O1 (centres undefined) | -1% | 80% (active) | 64.9% | 19% | 99% (active) | 56.8% | 11% | 92% (active) | 18.6% | -4% | 89% (active) | 72.5% (active) | -2% | 92% (active) | 48.2% | 32% | 95% (active) | 58.5%
Cc1ccc(S(=O)(=O)OCCc2ccc(Cl)cc2)cc1 | -10% | -21% | -19.6% | -11% | -13% | -10.3% | -6% | 41% | -10.4% | -15% | -20% | -16.5% | 9% | 22% | 71.2% (active) | -14% | -12% | -7.75%
Fc1ccc(NC(=S)SCc2ccc(Cl)cc2)c(F)c1 | 19% | 99% (active) | 99.3% (active) | 11% | 99% (active) | 99.6% (active) | 13% | 99% (active) | 99.5% (active) | -2% | 99% (active) | 99.4% (active) | 19% | 98% (active) | 99.5% (active) | 7% | 98% (active) | 99.5% (active)
COC(=O)/C=C1/OC(c2ccccc2)=C(Br)C1=O | 17% | 17% | 89.3% (active) | 11% | 11% | 91.3% (active) | 11% | 11% | 86.5% (active) | -6% | -6% | 88.3% (active) | -2% | -2% | 88.5% (active) | 15% | 15% | 85.3% (active)
Cc1ccc(S(=O)(=O)/C=C/C(=O)c2ccc3ccccc3c2)cc1 | 83% (active) | 86% (active) | 97.2% (active) | 96% (active) | 95% (active) | 98.4% (active) | 84% (active) | 96% (active) | 95.9% (active) | 20% | 91% (active) | 96.5% (active) | 47% | 96% (active) | 94.5% (active) | 88% (active) | 95% (active) | 97.1% (active)
COC(=O)C1=C(C)NC(C)=C([N+](=O)[O-])C1c1cccc(N=O)c1 (centres undefined) | 22% | 68% | 74.2% (active) | 16% | 98% (active) | 72.1% (active) | 27% | 86% (active) | 89.8% (active) | 28% | 45% | 57.2% | 26% | 93% (active) | 90.2% (active) | 33% | 97% (active) | 84.4% (active)
CCCCCCCOC(=O)CSC#N | 61% | 99% (active) | 99.2% (active) | 52% | 99% (active) | 99.3% (active) | 95% (active) | 99% (active) | 99% (active) | 29% | 99% (active) | 98.5% (active) | 86% (active) | 99% (active) | 99.3% (active) | 90% (active) | 98% (active) | 99.3% (active)
O=C1C=CC(=O)c2c(O)c(N3CCN(CCOCCO)CC3)c(Br)c(O)c21 | 15% | 96% (active) | 88.3% (active) | 13% | 98% (active) | 88.6% (active) | 18% | 97% (active) | 89.7% (active) | 17% | 96% (active) | 86.4% (active) | 25% | 96% (active) | 85.9% (active) | 16% | 98% (active) | 86.5% (active)
CC(=O)c1cccc(NC2C(N)C(NC(=O)N(C)C)(C(C)O)C(C)(O)C2(O)COC(=O)c2c(C)cccc2O)c1 (centres undefined) | 42% | 96% (active) | 93% (active) | 17% | 98% (active) | 94.5% (active) | 44% | 97% (active) | 94.6% (active) | 21% | 96% (active) | 92% (active) | 36% | 98% (active) | 93.8% (active) | 47% | 97% (active) | 93.2% (active)
COc1ccc(/C(O)=C/c2nc3ccc([N+](=O)[O-])cc3[nH]c2=O)cc1 | 12% | 70% (active) | 78.9% (active) | 1% | 57% | 49.5% | -2% | 67% | 92.6% (active) | 3% | 77% (active) | 80.7% (active) | 2% | 46% | 26.9% | 2% | 68% | 90.8% (active)
CCc1ccc(CC(=O)O)c2ccc3c(C)ccc(C)c3c12 | 15% | 96% (active) | 98.9% (active) | 14% | 98% (active) | 95.8% (active) | 14% | 97% (active) | 98.6% (active) | 19% | 93% (active) | 95.8% (active) | 11% | 51% | 63.5% | 8% | 96% (active) | 94.4% (active)
